An excerpt weighted towards active compounds, which were near 3.9% of everything screened.
SUMO HTRF inh: blocks human SUMOylation mediated by UBC9; 290,000 tested, 0.36% active; AID 2006; HTRF SUMOylation assay, SAE1/SAE2 + UBC9, in vitro; inhibition, % at 35 µM; in the data active means inhibition above about 50%, passing the limit was not always enough; inconclusive means no clear call, values can overlap the other calls
ALR inh: human ALR oxidase inhibition via reduced H2O2; P55789; inhibition, % (concentration not given with the values); purified ALR, DTT oxidation, H2O2 HRP-luminol luminescence; 290,000 tested, 3.8% active; AID 485317;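 active means mean replicate inhibition above about 79%, with every replicate also reaching it, limit read from the data; inconclusive means only one of the two criteria met; inactive means mean below limit and not every replicate reaching it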
Target sequence (P55789 whole entry, looked up): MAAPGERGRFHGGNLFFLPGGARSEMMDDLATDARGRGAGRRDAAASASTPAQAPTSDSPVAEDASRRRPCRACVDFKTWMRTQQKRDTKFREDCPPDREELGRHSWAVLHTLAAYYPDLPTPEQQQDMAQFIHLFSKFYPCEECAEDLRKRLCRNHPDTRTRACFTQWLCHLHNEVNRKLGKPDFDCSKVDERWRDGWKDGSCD
H9c2 protect: protects H9c2 cardiomyocytes from peroxide injury; H2O2 injury protection, ATPLite, 2 h; 360,000 tested, 0.63% active; protection from H2O2 cell death, % at 20 µM; AID 588492;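 active means compounds giving at least 50% protection of heart cells from peroxide-induced death in the single-dose screen, raw or plate-pattern-corrected value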
NTR1 ag: agonists of human neurotensin receptor NTR1; NTR1-U2OS beta-arrestin-GFP spot imaging, agonist mode; activation, % at 20 µM; 330,000 tested, 0.17% active; AID 493036;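 active means activation at or above 40% of the spot to cytoplasm intensity ratio, with at least 20 cells analyzed; inconclusive means wells under 20 cells, flagged as cytotoxic or low count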
Target sequence (P30989 whole entry, looked up): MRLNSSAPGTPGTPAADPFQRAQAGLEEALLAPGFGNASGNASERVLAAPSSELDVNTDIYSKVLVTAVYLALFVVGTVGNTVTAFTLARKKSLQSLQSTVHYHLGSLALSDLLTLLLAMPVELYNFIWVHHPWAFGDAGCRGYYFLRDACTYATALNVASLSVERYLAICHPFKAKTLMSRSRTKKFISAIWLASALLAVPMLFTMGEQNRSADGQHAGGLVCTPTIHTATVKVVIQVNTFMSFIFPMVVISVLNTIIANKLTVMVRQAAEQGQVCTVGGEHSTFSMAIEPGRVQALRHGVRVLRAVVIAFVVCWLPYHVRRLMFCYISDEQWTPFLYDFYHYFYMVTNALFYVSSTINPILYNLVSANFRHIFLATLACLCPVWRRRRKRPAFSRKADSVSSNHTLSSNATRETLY
Large screens that a line does not name were inactive.

COc1cc(/C=N/Nc2ncc(C(F)(F)F)cc2Cl)cc(OC)c1O	ALR inh 99
O=S(=O)(c1ccc(Cl)cc1)N1CCN=C1SCc1cccnc1	ALR inh 96.9
CC(C)(C)NC(=O)N1c2ccccc2Sc2ccccc21	ALR inh 81.6
COc1ccc(N(C)S(=O)(=O)c2cccc(C(=O)Nc3nc(C)c(C(C)=O)s3)c2)cc1	ALR inh 99 (no result: SUMO HTRF inh)
O=C(O)c1ccc(NC(=S)NC(=O)c2ccc(-c3ccc(Br)cc3)o2)cc1	ALR inh 93 (no result: NTR1 ag)
Cn1c(CO)cnc1SCC(=O)c1ccc(Cl)cc1	ALR inh 99
Cc1ccc(CSc2nc3nc(C)cc(C)n3n2)cc1	none
Cc1cc2c(sc3c(C)ccc(C)c32)c(C)n1	none
O=C(NC(=S)N(Cc1ccccc1)c1ccccn1)C1CC1	ALR inh 99
CC(c1nnc(SCC(=O)Nc2cccnc2Cl)n1Cc1ccccc1)N(C)C (stereo not given)	ALR inh 87
CC1(NC(=O)CCc2nc3ccccc3c(=O)[nH]2)CCS(=O)(=O)C1 (stereo not given)	H9c2 protect 50.8
Cc1oc(-c2ccc(Cl)cc2)nc1CS(=O)CC(=O)NC1CCCCC1 (stereo not given)	ALR inh 97.0
CCOc1ccc(-c2cc(C(=O)NN)[nH]n2)cc1	ALR inh 98.8
CCC(=NNS(=O)(=O)c1ccc(C)cc1)c1ccccc1	none (no result: SUMO HTRF inh, ALR inh, NTR1 ag)
COC(=O)c1ccc(NC(=O)c2cccc(Cl)c2)o1	ALR inh 93
CCN(CC)C(=O)COc1c(-c2ccco2)oc2ccccc2c1=O	none
O=[N+]([O-])c1ccc(O)c(C=NNc2ccc(S(=O)(=O)O)cc2)c1	none (no result: SUMO HTRF inh, ALR inh, NTR1 ag)
CC(C)NC(=O)N1c2ccccc2Sc2ccccc21	none
COc1ccc(NC(=S)Nc2ccc3snnc3c2)cc1	ALR inh 97.0
Cc1nnsc1-c1nnc(SCC(=O)c2ccc(C#N)cc2)n1C1CC1	none
COc1ccc(NC2c3ncccc3C(=O)N2Cc2cccs2)cc1 (stereo not given)	ALR inh 96
COc1ccc2[nH]c(=O)c(CN(C(=O)c3cccnc3)c3ccccc3)cc2c1	none
CCC(/C=C1\Sc2ccc(OC)cc2N1CC)=C\c1sc2ccc(OC)cc2[n+]1CCCS(=O)(=O)[O-]	ALR inh 97
COc1cccc(Nc2nc3ccccc3n3nnnc23)c1	ALR inh 97.3, H9c2 protect 68.1
O=C(NNC(=S)Nc1cccc(Cl)c1)c1ccccc1OC(F)F	none (no result: ALR inh)
COc1cccc(/C=N/NC(=O)CCc2c(C)n[nH]c2C)c1O	none
NC(=O)c1ccc(-n2nnnc2SCC(=O)c2ccc(O)c(O)c2)cc1	ALR inh 96.5
COc1cc(-c2nc3ccc(C)cn3c2Nc2ccc3c(c2)OCCO3)ccc1O	ALR inh 91
COCCCNC(=S)N/N=C/c1ccc(N(C)C)cc1	ALR inh 98.5
CC(=O)Nc1ccc(NC(=O)CSc2nnc(-c3ccco3)o2)cc1	none
Cc1ccc(-c2nc(CS(=O)(=O)CC(=O)NC3CCC(C)CC3)c(C)o2)cc1 (stereo not given)	none
CCn1c(-c2ccc(N)cc2)nc2ccccc21	ALR inh 92
Cc1cc(C(=O)N/N=C/C=C/c2ccc3c(c2)OCO3)n[nH]1	none
O=C(N/N=C/c1ccc(O)cc1)c1cncc(Br)c1	ALR inh 100
Cc1cc(-c2ccccc2)nc(N/N=C/c2ccc(O)cc2O)n1	none
CCCCN(C)C(=O)CS(=O)(=O)Cc1nc(-c2cccc(OC)c2)oc1C	ALR inh 99
C#CCOC(=O)c1ccccc1C(=O)n1nnc2ccccc21	ALR inh 97
NC(c1csc(Nc2ccc(C(=O)NCCCO)cn2)n1)C1CCCCC1 (stereo not given)	none (no result: SUMO HTRF inh, ALR inh, NTR1 ag)
COCCCNCCOc1ccc(C)cc1[N+](=O)[O-]	none
COc1ccc(-c2nsc(SCC(=O)NCC3CCCO3)n2)cc1 (stereo not given)	ALR inh 94.8
Cc1ccc(C(=O)n2nnc3ccccc32)cc1	none (no result: SUMO HTRF inh, H9c2 protect)
COc1ccccc1-n1cnnc1SCC(=O)Nc1ccccc1	none
CCOc1cc(/C=N/NC(=O)NN(C)c2ncc(C(F)(F)F)cc2Cl)ccc1O	ALR inh 99
O=[N+]([O-])C(=C1Nc2ccccc2N1)C(Cl)=C(Cl)Cl	none
CC(=O)c1ccc(NC(=O)CSc2nnc(-c3ccco3)c(-c3ccco3)n2)cc1	SUMO HTRF inh 89.6, ALR inh 99.4
COc1ccc(OC)c(C2CC(=O)N3CN(c4ccccc4)CSC3=C2C#N)c1 (stereo not given)	none
O=C(CN1CCCCC1)NNc1nc(-c2ccccc2)c2cc(Br)ccc2n1	ALR inh 89.8
Nc1ccc(-c2nc3ccc(N)cc3[nH]2)cc1	SUMO HTRF inh 66, ALR inh 98
COc1ccc(C=NNC(=O)c2cc(C)oc2C)cc1O	ALR inh 99 (no result: SUMO HTRF inh)
COc1cc(/C=C/C(=O)c2cccc([N+](=O)[O-])c2)cc(OC)c1OC	ALR inh 96.4
Cc1nc(OCc2ccccc2)c2ccccc2n1	H9c2 protect 51
O=C(NNc1ccc(-c2csnn2)cc1)c1cc(Cl)cc(Cl)c1	none
CNC(=O)COC(=O)c1ccc(NC(=O)CC#N)cc1	ALR inh 98
CCOC(=O)c1ccc(Oc2cn[nH]c2-c2ccc(O)cc2O)cc1	ALR inh inconclusive
O=C(Cc1ccccc1F)NCC1(N2CCOCC2)CCCCC1	none
COC(=O)c1ccccc1NC(=O)CSc1nc2cccnc2n1C	none
CN(c1cccc(Cl)c1)S(=O)(=O)c1cccc(C(=O)NC2=NCCS2)c1	ALR inh 98
Cn1cnc([N+](=O)[O-])c1Sc1ccc(Br)cc1	ALR inh 98.4
CC12CCC(C(=O)NCc3cccnc3)(OC1=O)C2(C)C (stereo not given)	none
CCOC(=O)NC(N(O)c1cccc(Cl)c1)C(Cl)(Cl)Cl (stereo not given)	none (no result: ALR inh)
O=C(Nc1ccccc1Cl)N1CCN(c2ccccn2)CC1	none
CCCCCCC(=O)N/N=C/c1ccco1	ALR inh 97.3
CCOCCCNC(=O)c1ccc(Br)cc1	none
CSc1sc(C(=O)OC(C)C)c2c1C(=O)CC(C)(C)C2	none
O=C(O)c1ccccc1-c1ccccc1C(=O)Nc1ccc2c(c1)CCC2	none
O=C(Sc1nnc(-c2ccccc2)o1)N1c2ccccc2Sc2ccccc21	ALR inh 93.3
CCOc1ccc(N=C2C(=O)Nc3ccc(C)c(Br)c32)cc1	none
O=C(CCCN1C(=O)S/C(=C/C=C/c2ccccc2)C1=O)Nc1ccc(C(=O)O)cc1	none (no result: ALR inh)
COc1ccc(-c2cn[nH]c2-c2ccc(OCC(=O)NN)cc2O)cc1	ALR inh 78.2
O=C(NC(=S)N(Cc1ccccc1)Cc1ccccc1)C1CCCCC1	none
COc1ccc(NC2CCCN(C(=O)C3=NN(C)C(=O)CC3)C2)cc1OC (stereo not given)	ALR inh 98
CCOc1ccc2c(c1)C(N(CCN1CCOCC1)C(=O)Nc1ccc(OC)cc1OC)CC(C)(C)O2 (stereo not given)	none
O=c1oc2ccccc2c(O)c1CN1CCCCC1	none
Cc1ccc(C(=O)Nc2nc(-c3ccccn3)cs2)s1	ALR inh 86.9, H9c2 protect 59.4 (no result: SUMO HTRF inh)
O=c1c(O)c(-c2cccs2)oc2ccc(Cl)cc12	H9c2 protect 74.2
CCOC(=O)N1CCC(NC(=O)Cn2cccc2C(=O)c2ccccc2C)CC1	none (no result: ALR inh)

Screening data from PubChem.
